Inconclusive results are not listed. Active and inactive are the calls of the source. Unless noted, the call rests on the fitted dose curve; in most records, active means well fitted curve in the direction sought with a large enough effect; inconclusive means small, poorly fitted or top-dose-only effect, or another doubt; inactive means no such curve, though single readings can be large; an effect the other way counts as inactive or inconclusive. *1 amine or outer side, *2 acyl side, *3 side chain or, on linkers, in order; H or OH if unused. Where a SMILES comes first, the peptide text is derived from it. [ ]: non-standard residue; d: D form. The star is where a group is joined. ξ: configuration not given here. X9 = CCC(C)(N*)C(=O)C1CC[C@@H](C(=O)N[C@@H](Cc2ccccc2)C(=O)NCC(=O)O)N1; X8 = O=C([C@@H]1CC(O)CN1[*:1])[*:2]; aIle = CC[C@@H](C)[C@H](N)C(=O)O; Thr(3ξ) = CC(O)[C@H](N)C(=O)O; ξIva = CCC(C)(N)C(=O)O; Aib = CC(C)(N)C(=O)O

For assay [1], the target named is Calcium and integrin-binding protein 1 (Homo sapiens) (UniProt Q99828). The assay is described as follows: Primary qHTS for Identification of Calcium Integrin Binding Protein 1 (CIB1) Competitor (AID 1508620).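 Further: GST tagged CIB1 binding a fluorescein labelled alphaIIb integrin peptide tracer; top concentration of the series differs between compounds; on the % scale 0 is the no-effect control and ±100 the full control effect.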 The essentials: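 Fluorescence polarization competition: CIB1-GST (1 uM final) preincubated with compound 15 min at room temperature, then FITC-labeled alphaIIb peptide (100 nM final) added for another 15 min. Polarization read at Ex 480/Em 540.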
Calcium and integrin-binding protein 1 (Homo sapiens), sequence (Q99828 whole entry, looked up): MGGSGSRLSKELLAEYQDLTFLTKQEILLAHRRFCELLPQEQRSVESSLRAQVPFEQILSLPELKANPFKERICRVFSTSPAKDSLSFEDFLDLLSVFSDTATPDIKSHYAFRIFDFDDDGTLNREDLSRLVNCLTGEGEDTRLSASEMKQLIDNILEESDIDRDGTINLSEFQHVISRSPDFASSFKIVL
(In general: Quantitative high-throughput screening tests each substance at several concentrations.)

In assay [2] the target is Cytochrome P450 2C9 (Homo sapiens) (UniProt P11712). The assay is described as follows: Cytochrome P450 family 2 subfamily C member 9 (CYP2C9) small molecule antagonists: luciferase biochemical (cell-free) qHTS assay (AID 1645842; active means well fitted curve in the direction sought with a large enough effect in the repeat runs; an effect the other way counts as inactive or inconclusive; further: nearly all actives have a fitted effect of over 55% in size; further: potency means the concentration at half of the fitted maximal effect; on activity change, negative = inhibition: on the % scale 0 is the no-effect control and ±100 the full control effect). A digest of the protocol: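 P450-Glo CYP2C9 system: proluciferin substrate with enzyme in mix containing 0.4% BSA, 10 min at room temperature, then NADPH regeneration solution added and incubated 1 h at 37C. Detection reagent stopped reaction; luminescence read after 20 min as RLU.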
Cytochrome P450 2C9 (Homo sapiens), sequence (P11712 whole entry, looked up): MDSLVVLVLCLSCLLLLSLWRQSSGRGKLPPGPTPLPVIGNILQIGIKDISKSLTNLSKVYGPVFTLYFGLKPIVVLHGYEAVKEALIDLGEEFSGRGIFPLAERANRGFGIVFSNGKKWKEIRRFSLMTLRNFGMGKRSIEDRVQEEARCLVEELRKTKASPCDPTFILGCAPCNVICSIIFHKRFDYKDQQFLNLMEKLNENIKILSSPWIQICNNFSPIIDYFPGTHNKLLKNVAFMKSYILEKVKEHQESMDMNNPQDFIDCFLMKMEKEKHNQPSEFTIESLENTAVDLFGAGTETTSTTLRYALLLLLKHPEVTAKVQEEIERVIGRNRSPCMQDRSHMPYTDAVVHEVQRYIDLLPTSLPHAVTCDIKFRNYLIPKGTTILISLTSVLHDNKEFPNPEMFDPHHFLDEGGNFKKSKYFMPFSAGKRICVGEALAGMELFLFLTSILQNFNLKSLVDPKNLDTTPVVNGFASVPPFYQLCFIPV

A short description of assay [3]: Primary qHTS for inhibitors of nuclear receptor binding SET domain protein 2 (NSD2) in an isogenic RCH-ACV NSD2 p.E1099K mutant (9B) (AID 1645876). Further: nearly all actives have a fitted effect of over 70% in size. On activity change, negative = viability loss: on the % scale 0 is the no-effect control and ±100 the full control effect.
Assay [4] is described as follows: Primary qHTS for inhibitors of nuclear receptor binding SET domain protein 2 (NSD2) in an RCH-ACV wild type WT cells (2C) (AID 1645877). Further: nearly all actives have a fitted effect of over 70% in size. Further: potency means the concentration at half of the fitted maximal effect.
The target of assay [5] is Catechol O-methyltransferase (Homo sapiens) (UniProt P21964). The assay is described as follows: Confirmatory Screen for Target Class Profiling of Small Molecule Inhibitors of Methyltransferases (AID 1745852; calls by dose curve; on activity change, negative = inhibition: on the % scale 0 is the no-effect control and ±100 the full control effect). To be noted: MTase-Glo luminescence, SAH detection, recombinant enzyme; measured here: COMT max response; stronger effect = lower value.
Catechol O-methyltransferase (Homo sapiens), sequence (P21964 whole entry, looked up): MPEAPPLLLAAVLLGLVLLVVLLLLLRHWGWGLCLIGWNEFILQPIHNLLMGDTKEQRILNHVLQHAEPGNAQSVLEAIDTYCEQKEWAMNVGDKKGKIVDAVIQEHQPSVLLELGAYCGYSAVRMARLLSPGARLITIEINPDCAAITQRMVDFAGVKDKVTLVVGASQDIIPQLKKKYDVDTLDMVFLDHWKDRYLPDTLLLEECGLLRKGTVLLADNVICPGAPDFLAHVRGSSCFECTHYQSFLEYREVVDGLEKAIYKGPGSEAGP
Assay [6] has as its target Guanidinoacetate N-methyltransferase (Homo sapiens) (UniProt Q14353). The description is as above. To be noted: MTase-Glo luminescence, SAH detection, recombinant enzyme; activity change, negative = inhibition: at 57.3 µM (top of the series) unless noted.
Assay [7] deals with Nicotinamide N-methyltransferase (Homo sapiens) (UniProt P40261). Described as above. To be noted: MTase-Glo luminescence, SAH detection, recombinant enzyme; measured here: NNMT max response; stronger effect = lower value.
Nicotinamide N-methyltransferase (Homo sapiens), sequence (P40261 whole entry, looked up): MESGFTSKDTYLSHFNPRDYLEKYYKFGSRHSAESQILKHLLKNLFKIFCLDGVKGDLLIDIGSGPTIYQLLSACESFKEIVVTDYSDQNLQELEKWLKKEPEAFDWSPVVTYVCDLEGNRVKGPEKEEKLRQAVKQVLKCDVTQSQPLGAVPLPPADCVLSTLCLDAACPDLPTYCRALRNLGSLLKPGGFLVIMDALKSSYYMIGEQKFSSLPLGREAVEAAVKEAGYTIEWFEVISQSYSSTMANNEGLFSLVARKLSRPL
For assay [8], the target named is Phenylethanolamine N-methyltransferase (Homo sapiens) (UniProt P11086). Described as above. To be noted: MTase-Glo luminescence, SAH detection, recombinant enzyme; measured here: PNMT max response; stronger effect = lower value.
Phenylethanolamine N-methyltransferase (Homo sapiens), sequence (P11086 whole entry, looked up): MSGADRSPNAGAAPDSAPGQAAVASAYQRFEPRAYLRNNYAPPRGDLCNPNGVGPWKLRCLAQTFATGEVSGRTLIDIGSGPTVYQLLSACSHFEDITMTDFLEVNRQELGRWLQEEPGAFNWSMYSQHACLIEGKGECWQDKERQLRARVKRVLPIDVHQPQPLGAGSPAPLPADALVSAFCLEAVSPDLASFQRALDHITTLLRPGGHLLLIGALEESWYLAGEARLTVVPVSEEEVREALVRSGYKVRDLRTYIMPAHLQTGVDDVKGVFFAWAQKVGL
In assay [9] the target is Rap guanine nucleotide exchange factor 3 (Homo sapiens) (UniProt O95398). The assay is described as follows: Confirmatory qHTS for agonist of cAMP-regulated guanine nucleotide exchange factor 3 (EPAC1) (AID 1645881).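 Further: EPAC1 catalysed release of BODIPY-GDP from Rap1B seen as fluorescence loss; 100% = effect of cAMP agonist control; nearly all actives have a fitted effect of over 75% in size.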
Rap guanine nucleotide exchange factor 3 (Homo sapiens), sequence (O95398 whole entry, looked up): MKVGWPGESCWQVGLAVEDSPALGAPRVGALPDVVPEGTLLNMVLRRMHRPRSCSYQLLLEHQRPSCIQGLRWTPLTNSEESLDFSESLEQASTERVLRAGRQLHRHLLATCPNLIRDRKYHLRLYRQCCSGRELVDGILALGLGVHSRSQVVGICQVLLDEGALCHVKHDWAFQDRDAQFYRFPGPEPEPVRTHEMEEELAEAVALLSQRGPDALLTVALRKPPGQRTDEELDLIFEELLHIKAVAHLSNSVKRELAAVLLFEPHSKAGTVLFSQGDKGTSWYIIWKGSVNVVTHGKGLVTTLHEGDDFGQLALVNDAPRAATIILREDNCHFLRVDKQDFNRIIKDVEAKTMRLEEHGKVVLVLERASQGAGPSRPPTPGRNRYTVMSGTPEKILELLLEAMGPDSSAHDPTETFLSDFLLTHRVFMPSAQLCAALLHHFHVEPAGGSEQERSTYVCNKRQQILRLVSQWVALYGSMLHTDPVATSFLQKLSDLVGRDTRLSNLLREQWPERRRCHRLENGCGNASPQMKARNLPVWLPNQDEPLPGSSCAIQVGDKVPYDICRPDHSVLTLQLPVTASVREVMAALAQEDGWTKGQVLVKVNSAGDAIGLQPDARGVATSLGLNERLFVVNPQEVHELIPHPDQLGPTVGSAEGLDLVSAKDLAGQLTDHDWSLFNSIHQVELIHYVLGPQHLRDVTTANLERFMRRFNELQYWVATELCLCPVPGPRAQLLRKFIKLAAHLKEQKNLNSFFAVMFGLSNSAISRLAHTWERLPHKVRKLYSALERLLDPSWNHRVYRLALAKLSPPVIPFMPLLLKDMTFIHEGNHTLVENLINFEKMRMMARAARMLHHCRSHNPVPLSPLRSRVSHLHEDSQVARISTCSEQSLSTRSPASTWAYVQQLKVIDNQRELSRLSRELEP
The target in assay [10] is Rap guanine nucleotide exchange factor 4 (Homo sapiens) (UniProt Q8WZA2). The assay is described as follows: Confirmatory qHTS for agonist of cAMP-regulated guanine nucleotide exchange factor 4 (EPAC2) (AID 1645884).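 Further: nucleotide exchange releases bodipy-GDP from Rap1 and this lowers its fluorescence; on the % scale 0 is the no-effect control and ±100 the full control effect; nearly all actives have a fitted effect of over 65% in size.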
Rap guanine nucleotide exchange factor 4 (Homo sapiens), sequence (Q8WZA2 whole entry, looked up): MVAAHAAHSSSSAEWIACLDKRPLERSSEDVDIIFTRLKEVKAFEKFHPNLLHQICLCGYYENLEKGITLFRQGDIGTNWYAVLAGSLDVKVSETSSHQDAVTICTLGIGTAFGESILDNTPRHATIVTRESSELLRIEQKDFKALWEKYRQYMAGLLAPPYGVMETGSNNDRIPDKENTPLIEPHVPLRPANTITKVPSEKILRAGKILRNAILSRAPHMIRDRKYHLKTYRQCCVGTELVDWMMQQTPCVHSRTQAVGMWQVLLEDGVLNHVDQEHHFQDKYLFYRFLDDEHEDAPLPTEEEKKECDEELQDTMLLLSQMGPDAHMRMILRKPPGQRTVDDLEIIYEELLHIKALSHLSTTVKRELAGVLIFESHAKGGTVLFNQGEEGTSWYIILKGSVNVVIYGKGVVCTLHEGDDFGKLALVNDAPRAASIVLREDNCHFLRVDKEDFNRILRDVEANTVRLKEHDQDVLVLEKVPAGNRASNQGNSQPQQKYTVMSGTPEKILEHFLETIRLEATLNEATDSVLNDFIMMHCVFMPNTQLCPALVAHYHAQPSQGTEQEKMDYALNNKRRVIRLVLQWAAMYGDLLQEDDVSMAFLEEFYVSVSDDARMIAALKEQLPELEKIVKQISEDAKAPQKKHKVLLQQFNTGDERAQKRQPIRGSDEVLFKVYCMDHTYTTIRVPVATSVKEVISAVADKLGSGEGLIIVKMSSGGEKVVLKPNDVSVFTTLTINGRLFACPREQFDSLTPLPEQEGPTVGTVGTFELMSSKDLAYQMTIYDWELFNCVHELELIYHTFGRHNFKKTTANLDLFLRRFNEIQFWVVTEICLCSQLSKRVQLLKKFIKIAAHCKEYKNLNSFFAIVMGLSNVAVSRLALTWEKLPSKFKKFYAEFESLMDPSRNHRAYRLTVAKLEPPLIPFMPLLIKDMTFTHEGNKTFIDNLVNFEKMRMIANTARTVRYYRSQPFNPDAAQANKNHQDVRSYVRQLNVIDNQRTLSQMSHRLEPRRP
Assay [11] shares this target. The assay is described as follows: Confirmatory qHTS for antagonist of cAMP-regulated guanine nucleotide exchange factor 4 (EPAC2) (AID 1645885). Further: nearly all actives have a fitted effect of over 25% in size. To be noted: outcome: dose series up to 114 µM.
For assay [12], the target named is Rap guanine nucleotide exchange factor 3 (Homo sapiens) (UniProt O95398). The assay is described as follows: Counterscreen qHTS for antagonist of cAMP-regulated guanine nucleotide exchange factor 3 (EPAC1) (AID 1645888). Further: % of control where 0% means no effect. A digest of the protocol: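 Measured: fluorescence of BODIPY-GDP bound to Rap1B, which falls as exchange proceeds. Conditions include 50 uM competing GDP, 5 and 30 min reads, and a later cAMP challenge for antagonist detection.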
(In general: Counterscreens check selectivity or assay interference.)

Assay [13] addresses N-terminal Xaa-Pro-Lys N-methyltransferase 1 (Homo sapiens) (UniProt Q9BV86). The assay is described as follows: Confirmatory qHTS for Inhibitors of N-terminal methyltransferase 1 (NTMT1): MTaseGlo Assay (AID 1645874).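 Further: luminescence from SAH made as NTMT1 methylates SPKRIA peptide using SAM; 0% = DMSO control and -100% = no-enzyme control; nearly all actives have a fitted effect of over 65% in size.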 The essentials: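 Enzyme mix (125 nM NTMT1, 100 uM SAM) + compound, 15 min RT; + 1 uM SPKRIA, 30 min RT, dark; MTase-Glo reagent 30 min, detection solution 30 min; luminescence. % inhibition vs no-enzyme/DMSO controls, 4-parameter Hill fit.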

N-terminal Xaa-Pro-Lys N-methyltransferase 1 (Homo sapiens), sequence (Q9BV86 whole entry, looked up): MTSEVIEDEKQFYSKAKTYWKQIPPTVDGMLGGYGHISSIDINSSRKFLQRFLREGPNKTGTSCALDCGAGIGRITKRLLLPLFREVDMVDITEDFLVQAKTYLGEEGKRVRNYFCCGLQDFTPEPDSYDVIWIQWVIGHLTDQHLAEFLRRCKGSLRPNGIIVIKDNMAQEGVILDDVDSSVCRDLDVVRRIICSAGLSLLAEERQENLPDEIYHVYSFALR

Turning to `Cc1cc(C(=O)N2Cc3cnn(C)c3Nc3ccccc32)ccc1CNC(=O)N1CCN(Cc2cc(O)cc(O)c2)CC1`, the Potency entry in assay [1], in assay [3] and in assay [4] was “inactive” throughout. Further, the Potency in [2] is 2.39 µM (active).
With `O=C(N[C@H](Cc1ccccc1)C(=O)O)c1sc2cc(F)ccc2c1Cl`, the Potency entry in assay [1], in assay [3] and in assay [4] was “inactive” in each case. In [2], the Potency was 16.9 µM (active).
Turning to `O=C(O)CC1CCC(c2ccc(-c3ccc(Nc4ccc(C(F)(F)F)nc4)cn3)cc2)CC1` (stereo unspecified), the Potency entry in assay [1], in assay [2], in assay [3] and in assay [4] was “inactive” throughout. The values for the activity in [5], in [7] and in assay [8] were -2.38%, -13.8% and -3.22%, respectively. Besides, the activity change, negative = inhibition in assay [6] is 0.046%.
As to `Cc1cc(C)c2nc(-c3ccccn3)cc(C(=O)Nc3ccc(S(=O)(=O)Nc4onc(C)c4C)cc3)c2c1`, the Potency entry in assay [1] is “inactive”. Moreover, the Potency in assay [2] is 26.8 µM (active). In addition, the outcome in assay [9], in [10] and in assay [12] was “inactive” each time. Besides, the outcome in assay [11] is “inactive; activator; fitted 7.5686 uM”.
Take `CNc1nc(C)nc(N[C@H]2CCC[C@@H](C(=O)NCc3ccc(C#N)cc3C(F)(F)F)C2)n1`: the Potency entry in assay [1], in assay [2], in [3] and in [4] was “inactive” each time.
Regarding `CC[C@H](NC(=O)c1c(O)c(-c2ccccc2)nc2ccccc12)c1ccccc1`, the Potency result in assay [1] and in assay [3] was “inactive” throughout. In addition, the Potency in [2] was 16.9 µM (active).
In the case of `O=C(O)c1ccnc2cc(-c3nc4ccccc4n3CCN3CCCCC3)sc12`, the Potency result in assay [1], in [13], in assay [3] and in [4] was “inactive” throughout.
As to `COc1ccc(-n2c(=O)[nH]c3cc(C(=O)NCc4ccc(Cl)cc4)sc3c2=O)nc1OC`, the Potency entry in [1], in assay [3] and in assay [4] was “inactive” each time. In assay [2], the Potency is 9.52 µM (active).
With `O=C(NCC(=O)N1CCCC1)Nc1ccc2ccccc2c1`, the Potency result in assay [1], in assay [2], in [3] and in [4] was “inactive” in each case. The activity in assay [5] is 1.31%; in [7], -23%; in [8], -8.32%. In addition, the activity change, negative = inhibition in assay [6] is -10.4%.
`O=C(N[C@@H]1CC[C@@H](c2cccc(F)c2F)CN(CC(F)(F)F)C1=O)N1CCC(n2c(=O)[nH]c3ncccc32)CC1`: the Potency entry in [1] is “inactive”. The results for the Potency in [2] and in [4] were 12 µM (active) and 16.3 µM (active), respectively.
Consider `NC(=O)[C@@H]1CC[C@H](c2ccc(OCc3ccccc3F)cc2)N1`, for which the Potency result in assay [1], in assay [2], in assay [3] and in [4] was “inactive” in each case.
As to `CN1CCN(C2=Nc3ccccc3Nc3ccc(O)cc32)CC1`, the Potency result in [1], in assay [2], in assay [3] and in assay [4] was “inactive” in each case.
In the case of `CC1(C)CC2C3=CCC4[C@@]5(C)CC[C@H](OC6OCC(O)C(OC7OC(CO)C(O)C(O)C7O)C6O)C(C)(C)C5CC[C@@]4(C)[C@]3(C)C[C@H](O)[C@@]2(CO)[C@H](OC(=O)c2ccccc2)C1` (stereo partly specified), the Potency result in assay [1] was “inactive”. For the same compound, the activity change, negative = viability loss in assay [3] is -12.4% [at 9.23 µM] (inactive).
Turning to `C=CC1(C)CC=C2C(CCC3C(C)(C(=O)O)CCCC23C)C1` (stereo unspecified), the Potency entry in [1] and in assay [3] was “inactive” in each case.
For `COc1ccc2[nH]c(S(=O)Cc3ncc(C)c(OC)c3C)nc2c1` (stereo unspecified), the Potency result in [1] and in assay [3] was “inactive” each time.
In the case of `C/C=C/C=C/C(O)=C1/C(=O)[C@]2(C)C3/C(=C(O)/C=C/C=C/C)C(=O)C4(C)C1[C@]1(C)O[C@@]4(O)[C@@]3(C)O[C@@]12O`, the Potency entry in [1] and in assay [3] was “inactive” in each case.
`C=C1CCC2C(C)(C(=O)OC)CCCC2(C)C1CCC1=CCOC1=O` (stereo unspecified): the Potency result in assay [1] and in assay [3] was “inactive” in each case.
Take `CCC(C)C1NC(=O)C2C(C)CCN2C(=O)C(CC(O)CO)OC(=O)CCNC(=O)C(C)N(C)C(=O)C(C(C)C)N(C)C1=O` (stereo unspecified): the Potency result in assay [1] and in assay [3] was “inactive” throughout.
For the compound `C=C1C(=O)O[C@@H]2/C=C(\C)CC/C=C(\C(=O)O[C@@H]3O[C@H](CO)[C@@H](O)[C@H](O)[C@H]3O)CC[C@@H]12`, the Potency entry in [1] and in assay [3] was “inactive” in each case.
Consider `C[C@@H]1O[C@@H](O[C@H]2[C@H](OC(=O)[C@]34CCC(C)(C)C[C@H]3C3=CCC5[C@@]6(C)C[C@@H](O)[C@@H](O[C@@H]7O[C@H](CO)[C@@H](O)[C@H](O)[C@H]7O)[C@@](C)(CO)C6[C@H](O)C[C@@]5(C)[C@]3(C)CC4)OC[C@H](O)[C@@H]2O)[C@H](O)[C@H](O[C@@H]2OC[C@](O)(CO)[C@H]2O)[C@H]1O[C@@H]1OC[C@@H](O)[C@H](O[C@H]2O[C@H](C)[C@@H](O)[C@H](O)[C@@H]2O)[C@H]1O` (stereo partly specified), for which, in assay [1], the activity change, negative = inhibition is 5.13% [at 12.4 µM] (inactive). In [3], the activity change, negative = viability loss was -25.2% [at 9.23 µM] (inactive).
Consider `C=C1CCC2[C@@](C)(C(=O)O)CCC[C@@]2(C)[C@@H]1CCc1ccoc1` (stereo partly specified), for which the Potency entry in assay [1] and in assay [3] was “inactive” in each case.
As for `C/C=C1/[C@H](O[C@@H]2O[C@H](CO)[C@@H](O)[C@H](O)[C@H]2O)OC=C2C(=O)O[C@@H]3C[C@@H](C(C)CO)[C@H](COC(=O)C[C@H]21)[C@H]3C` (stereo partly specified), the Potency entry in assay [1] and in assay [3] was “inactive” each time.
As to `C=C1CC[C@@H]2C(C)(C)CCC[C@@]2(C)[C@@H]1CC/C(=C/C(=O)OC)COC(C)=O`, the Potency entry in assay [1] and in [3] was “inactive” throughout.
For the compound `CC1(C)C[C@H]2C=C(C=O)[C@]3(C(=O)O)C[C@]3(C)[C@H]2C1`, the Potency result in [1] and in [3] was “inactive” in each case.
`CC(C)(O)C1OC1C1=CC(=O)C2(C)OC2C1O` (stereo unspecified): the Potency entry in assay [1] and in [3] was “inactive” each time.
As for `CC[C@@H](C)[C@H](NC(=O)C(C)(C)NC(=O)[C@H](CCC(N)=O)NC(=O)C(C)(CC)NC(=O)[C@H](Cc1c[nH]c2ccccc12)NC(C)=O)C(=O)N[C@H](C(=O)NC(C)(C)C(=O)N[C@@H](CC(C)C)C(=O)NC(C)(C)C(=O)N1CCC[C@H]1C(=O)N[C@@H](CCC(N)=O)C(=O)NC(C)(C)C(=O)N1CC(O)C[C@H]1C(=O)NC(C)(CC)C(=O)C1CC[C@@H](C(=O)N[C@@H](Cc2ccccc2)C(=O)NCC(=O)O)N1)C(C)O` (stereo partly specified) (Ac-W[ξIva]Q[Aib][aIle][Thr(3ξ)][Aib]L[Aib]PQ[Aib][X8]-X9), the activity change, negative = inhibition in [1] was 3.33% [at 12.4 µM] (inactive). Besides, in assay [3], the activity change, negative = viability loss was -38.6% [at 4.96 µM] (inactive).
As to `C=C(C(=O)O)C1CC(OC(=O)CC(C)CC)C2(C)CCCC(=C)C2C1` (stereo unspecified), the Potency entry in assay [1], in assay [3] and in assay [4] was “inactive” in each case.
As to `CCC(C)C(=O)O[C@H]1[C@@H](O[C@H]2O[C@H](CO)[C@@H](O)[C@H](O)[C@H]2O)O[C@H](CO)[C@@H](O)[C@@H]1O` (stereo partly specified), the Potency result in assay [1] and in [3] was “inactive” in each case.
Turning to `CC[C@@H]1[C@H]2CCCCN3C(=O)C[C@H]([C@@H]4[C@H]1OC(=O)[C@H]4C)[C@@H]23`, the Potency result in assay [1] and in assay [3] was “inactive” in each case.

(Values after PubChem BioAssay (NCATS).)
